PubChem BioAssay AID435005 (Broad Institute, 2010)
Hit rate of the full screen: of about 300,000 compounds, about 2,400 (0.8%) were called active. The sample holds actives, similar compounds and a random draw of the others, so the mix is not that of the screen.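 How the source made its calls: active means Every replicate reaches about 75%, or at least half do and their mean reaches it too (limit read from the data); inconclusive means At least half of replicates reach the limit but their mean does not; inactive means Under half of replicates reach the limit.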

Test: INS-1E beta cell survival under cytokines – luminescence, primary screen (AID 435005);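 further: 0% = cytokine-treated negative control wells and 100% = positive control rescue; higher means more ATP so stronger rescue from cytokine killing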
Details: INS-1E cytokine-induced death, ATP luminescence, 48 h; hits give high values; percent of positive-control rescue, neutral wells zero; concentration not given here

Compound | protection from apoptosis
O=C(NNS(=O)(=O)c1c(F)cc(F)c(Cl)c1F)C12CC3CC(CC(C3)C1)C2 | -12% (inactive)
NS(=O)(=O)c1ccc(CNC(=S)NC(=O)c2ccco2)cc1 | 2.51% (inactive)
O=C(Nc1cc(S(=O)(=O)N2CCCCC2)ccc1Cl)C1COc2ccccc2O1 (configuration not stated) | 3.53% (inactive)
Cc1ccc(C(=O)Nc2ccc3c(c2)OCCO3)cc1S(=O)(=O)N1CCOCC1 | 10.2% (inactive)
COc1ccc(S(=O)(=O)N(C)C[C@@H]2Oc3ccc(NC(=O)Nc4c(C)noc4C)cc3C(=O)N([C@H](C)CO)C[C@@H]2C)cc1 | 4.1% (inactive)
COc1cc(Cl)c(C)cc1NC(=O)CSc1nnc(CN2CCCC2)o1 | 2.22% (inactive)
Cc1cccc(NC(=S)Nc2ccc(Cl)c(Cl)c2)c1 | 2.17% (inactive)
COc1ccccc1-c1sc2ccccc2c1C#CC1(O)CCCCC1 | -12% (inactive)
COC(=O)[C@]1(Cc2ccccc2)N[C@H](CN(C)S(=O)(=O)c2ccc(OC(F)(F)F)cc2)[C@@H]2C(=O)N(Cc3ccccc3)C(=O)[C@@H]21 | 10.5% (inactive)
Cc1ccc2nc(-c3ccc(NC(=O)c4cccnc4)cc3)oc2c1 | 106% (active)
COc1cc(/C=N/NC(=O)c2ccoc2C)ccc1OCCN1CCCCC1 | -1.12% (inactive)
COc1cc(/C=C/C(=O)OCC(=O)c2ccccc2)cc(OC)c1OC | -3.69% (inactive)
COc1ccc(C(=O)Nc2cc(S(=O)(=O)N3CCCC3)ccc2Cl)cc1 | -1.79% (inactive)
COc1cc(OC)c(OC)cc1/C=N/Nc1ncnc2c1[nH]c1ccc(C)cc12 | 6% (inactive)
C=CC[C@H](CC(=O)NCCO)C(=O)N[C@@H](COC(=O)[C@@H](CC=C)Cc1ccc(F)cc1)Cc1c[nH]c2ccccc12 | 6.33% (inactive)
COc1cc(C(=O)NC2CCN(C)CC2)ccc1Nc1ncc2c(n1)N(C1CCC(O)CC1)CCC(=O)N2C (configuration not stated) | -0.596% (inactive)
CC(C)(C)NS(=O)(=O)NC(=O)C1=C(N2CCCC2)COC1=O | -7.92% (inactive)
CC1O[C@H](OC2C(COC3OC(CO)C(O)[C@H](O)C3O)OC(OC3CC[C@]4(C)C(CC[C@@]5(C)[C@@H]4C=C[C@]46OC[C@@]7(CCC(C)(C)C[C@H]74)C(O)C[C@@]56C)C3(C)C)C(O)C2O)C(O)C(O)C1O (some centres not stated) | -6.92% (inactive)
O=C(Nc1cccc(S(=O)(=O)NC2=NCCC2)c1)c1ccc(F)cc1F | -5.38% (inactive)
COc1ccc(OCC(=O)NNC(=O)C2CCC2)cc1 | -4.44% (inactive)
Cc1[nH]n(-c2ccc([N+](=O)[O-])cc2)c(=O)c1C=NCCN1CCN(C(=O)c2ccccc2F)CC1 | 48.6% (inactive)
C/C(=N\NS(=O)(=O)c1ccccc1)c1c(O)cc(C)oc1=O | -4% (inactive)
CC(Sc1ccccc1F)C(=O)Nc1cccc(S(=O)(=O)N2CCOCC2)c1 (configuration not stated) | -3.25% (inactive)
C[C@@H]1CN([C@@H](C)CO)C(=O)c2cc(NC(=O)C3CC3)ccc2O[C@H]1CN(C)C | 0.593% (inactive)
COc1cc(C(=O)OCc2cc(=O)n3ccsc3n2)ccc1OC(C)C | -0.396% (inactive)
CCOC(=O)c1ccccc1C(=O)N1CCOCCOCCOCC1 | 0.0542% (inactive)

Compound | protection from apoptosis
O=C(Nc1nnc(-c2ccccc2)o1)c1cccc(S(=O)(=O)N2CCOCC2)c1 | 5.19% (inactive)
COc1ccc(CCNC(=O)CSc2nnc(CNC(=O)c3cccs3)o2)cc1OC | -5.35% (inactive)
O=S(=O)([N-]c1nc2ccccc2nc1-[n+]1ccc(Cc2ccccc2)cc1)c1ccc(Br)s1 | 118% (active)
CCn1nc(C(=O)NNS(=O)(=O)c2cc(/C=C/C(=O)O)cc(OC)c2OC)c2ccccc2c1=O | 0.598% (inactive)
Cn1nccc1C(=O)NC1CCCc2c1cnn2-c1ccc(F)cc1F (configuration not stated) | 132% (active)
Cc1nc(C)c(-c2csc(NCCc3ccccc3)n2)s1 | 78.4% (active)
CCN(CC)CCOc1ccc2c(c1)C(=NNC(=O)c1ccccn1)c1cc(OCCN(CC)CC)ccc1-2 | 107% (active)
COc1ccc(C(=O)NC2CCCc3c2cnn3-c2cccc(C)c2C)c(OC)n1 (configuration not stated) | 32.4% (inactive)
O=C(CC(O)(C(F)(F)F)C(F)(F)F)Nc1ccc(Cl)c(Cl)c1 | 105% (active)
C[C@H](CO)N1C[C@H](C)[C@@H](CN(C)S(=O)(=O)c2ccc(F)cc2)Oc2ccc(NC(=O)CCC(F)(F)F)cc2C1=O | -4.6% (inactive)
O=C(Nc1cc(S(=O)(=O)Nc2ccc(Cl)cc2)ccc1O)c1ccc(F)cc1F | 3.17% (inactive)
C=C(C)C(=O)O[C@H]1C/C(C)=C\C(=O)/C=C(\C)[C@H](O)[C@@H]2OC(=O)C(=C)[C@@H]21 | 96.8% (active)
COc1cc(OC)cc(-c2cc3ccc(F)cc3cn2)c1 | 3.7% (inactive)
O=C(Nc1nc2c(F)cc(F)cc2s1)C1COc2ccccc2O1 (configuration not stated) | 8.45% (inactive)
CCN(CC)c1ccc(/C=N/NC(=O)CNC(=O)c2cccnc2)cc1 | 4.98% (inactive)
CN(c1ccccc1)S(=O)(=O)c1ccc(C(=O)N2CCN(c3ccccc3Cl)CC2)cc1 | 3.55% (inactive)
COC(=O)C1=C(C)N(Cc2ccccc2)C(=NCCCOC(C)C)N[C@H]1c1ccccc1 | 11.4% (inactive)
CC(=O)N1CCCc2cc(S(=O)(=O)N3CCCC(C(=O)NCc4ccc(Cl)cc4)C3)ccc21 (configuration not stated) | 4.03% (inactive)
COc1cc2nc(Cl)nc(NCCO)c2cc1OC | -1.61% (inactive)
COc1ccc(Cc2nc(-c3ccccn3)no2)cc1OC | 4.66% (inactive)
CC(C)n1cnc2c(NCc3ccccc3)cc(N[C@@H](CO)Cc3ccccc3)cc21 | 135% (active)
CCC(=O)OCCNc1nc(-c2ccccc2)nc2ccccc12 | 0.204% (inactive)
Cc1cccc(C(=O)NNC(=O)c2cccc([N+](=O)[O-])c2)c1 | -5.35% (inactive)
CCOc1ccc(NC(=O)c2ccccc2NS(C)(=O)=O)cc1 | 0.287% (inactive)
COc1ccc(CCNc2cc(N3CCN(C(=O)c4ccccc4OC)CC3)ccc2[N+](=O)[O-])cc1OC | 85.3% (active)
COc1ccc(C2(c3ccc(OC)cc3)NC(=O)N(CC(=O)Nc3cc(C)on3)C2=O)cc1 | -3.35% (inactive)
